S2 tox = Viability Counterscreen for Primary qHTS for Inhibitors of ATXN expression; S2 cells (HEK-293 line with an ATXN2-luciferase reporter) viability, CellTiter-Fluor protease fluorescence, 24 h; Potency, µM (top dose mostly 56.7 µM), actives largely listed as cytotoxic; 400,000 compounds, 0.49% hits; note: nearly all actives have a fitted effect of over 40% in size
TDP1 cell noCPT = qHTS for Inhibitors of human tyrosyl-DNA phosphodiesterase 1 (TDP1): qHTS in cells in absence of CPT; DT40 Tdp1-/- hTDP1 cells, no CPT, ATP luminescence, 48 h; Potency, µM (highest dose often 46.2 µM), without a hit: at the highest dose activity change, negative = growth inhibition, hits mostly inhibitors; 420,000 compounds, 15% hits; AID 686978, 2013; note: % is set by controls: 0 for no effect and ±100 for the full control effect; nearly all actives have a fitted effect of over 55% in size
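No-CPT arm: Tdp1-/-;hTDP1 DT40 cells (400/well) plus compounds, incubated ≥48 hr at 37 °C. Readout CellTiter-Glo luminescence.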
TGFb SMAD3 inh = qHTS for Inhibitors of TGF-b; HepG2 CAGA-GFP TGF-b/SMAD3 reporter, GFP fluorescence, 18 h; TGF-beta stimulated, 500 pg/mL final; Potency, µM (series often up to 46.1 µM), for inactives: at the highest dose activity, negative = inhibition, most hits filed as inhibitors; 410,000 compounds, 1.2% hits; AID 588855, 2011; note: % is set by controls: 0 for no effect and ±100 for the full control effect; nearly all actives have a fitted effect of over 65% in size
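Using HEPG2 CAGA-GFP reporter cells at 1000 cells/well, we pinned test compounds, stimulated with recombinant TGF-beta (500 pg/mL final) and measured total well GFP after 18 h.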
ATXN2 expr inh = Primary qHTS for Inhibitors of ATXN expression. HEK-293 ATXN2-luciferase reporter, luminescence, 24 h. Potency, µM (series often up to 57 µM), for the others: at the highest dose activity change, negative = inhibition, hits mostly inhibitors. 360,000 compounds, 0.72% hits; note: % is set by controls: 0 for no effect and ±100 for the full control effect; nearly all actives have a fitted effect of over 55% in size
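qHTS (up to 57 uM final) was run with 24 h compound exposure of reporter cells at 37 °C. Each well was multiplexed: SteadyGlo luminescence measured ATXN2-luciferase expression after a fluorogenic Gly-Phe-AFC viability readout (25 uM final).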
DT40 TDP1 CPT = qHTS for Inhibitors of human tyrosyl-DNA phosphodiesterase 1 (TDP1): qHTS in cells in presence of CPT; 420,000 compounds, 12% hits; chicken DT40 Tdp1-/-;hTDP1 cells + 20 nM CPT, ATP luminescence, 48 h; Potency, µM (titrated, usually from 46.2 µM), for inactives: top-dose activity change, negative = growth inhibition, hits mostly inhibitors; note: % is set by controls: 0 for no effect and ±100 for the full control effect; nearly all actives have a fitted effect of over 55% in size
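Chicken DT40 Tdp1-/- cells complemented with human TDP1, 400 cells/well, exposed to compounds plus 20 nM camptothecin for at least 48 h at 37 C; viability read as ATP content by CellTiter-Glo luminescence.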
HepG2 viability = qHTS for Inhibitors of TGF-b: Cytotox Counterscreen; HepG2 CAGA-GFP viability, ATP luminescence, 18 h; Potency, µM (series often up to 46.1 µM), without a hit: top-dose activity change, negative = cytotoxicity, usual class: cytotoxic; 410,000 compounds, 0.76% hits; AID 588856, 2011
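CellTiter-Glo luminescence gave cytotoxicity after 18 hours at 37 degrees C. The cells were HepG2 CAGA-GFP in 1% FBS DMEM, stimulated with 500 pg/mL TGF-beta after compound addition. %Activity was normalised to no-cell wells (complete cell-killing) and DMSO (no toxicity), and curves were fitted and classified.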
* marks the source's active call; other numbers are inactive results; i = inactive; ? = inconclusive; . = no result shown; [ ] = another dose, or the depositor's remark. Shown are actives, neighbours in structure and some others; about 17% of the full set was active somewhere. Calls come from the whole dose curve; as a rule, active = well fitted curve in the direction sought with a large enough effect; inconclusive = small, poorly fitted or top-dose-only effect, or another doubt; inactive = no such curve, though single readings can be large; an effect the other way counts as inactive or inconclusive. Potency is the fitted concentration of half-maximal effect.

SMILES | S2 tox | TDP1 cell noCPT | TGFb SMAD3 inh | ATXN2 expr inh | DT40 TDP1 CPT | HepG2 viability
COc1ccc(CN2CCc3ccc(NC(=O)CCc4ccccc4OC)cc3C2)c(O)c1 | i | 23µM* | -24% | -32% | 15µM* | -25%
CCc1ccc(-c2cc(C)no2)cc1S(=O)(=O)N1CCOc2ccc(C)cc21 | i | ? | ? | -33% | ? | -9%
CN(C)CCNC(=S)Nc1ccc(F)c(F)c1F | i | -20% | 3% | -23% | -23% | -4%
N#Cc1c2ccc(O)cc2n2ccccc12 | . | 8.2µM* | ? | 0% | ? | -34%
O=C(C[C@H]1C/C=C\CC[C@@H](Cc2ccc(F)cc2)C(=O)O[C@@H](c2ccccc2)CNC1=O)N[C@H](CO)Cc1ccccc1 | ? | ? | ? | ? | 18µM* | -38%
CCCCCCc1ccc(N2C[C@H](Cc3ccccc3)[C@@H](CC(=O)Nc3ccccc3)C2=O)cc1 | i | ? | -1% | 6% | ? | -23%
CCCCOc1ccc(C(=O)NCCc2sc(-c3cccc(F)c3)nc2C)cc1 | i | ? | 2% | -27% | ? | 5%
COc1ccc(Nc2nc(NC(C)(C)C)nc(N3CCCC3)n2)c(OC)c1 | i | 16µM* | ? | -17% | 23µM* | -62%
Cc1cc(NC(=O)C2CCCN(S(=O)(=O)c3cccc4nonc34)C2)ccc1Br (stereo not given) | . | 16µM* | 9% | . | ? | 2%
CCn1c(=O)cc(SCC(=O)NCc2ccccc2OC)c2ccccc21 | ? | 23µM* | 7% | 7% | ? | -26%
Cc1ccc(C)c(NC(=S)c2nc3ccccc3s2)c1 | i | ? | -6% | 39% | 26µM* | -10%
CC(C)(C)c1ccc(C(=O)N2CCC2(C)C(=O)Nc2cccc(C#N)c2)cc1 (stereo not given) | i | 16µM* | -14% | -18% | 16µM* | -21%
CCOC(=O)[C@]12CCC=C1N(CCC1=CCCCC1)C(=O)[C@H](CC(=O)N1CCCCC1)C2 | i | 13µM* | . | -8% | 18µM* | .
CCC(C)N(C(=O)c1csnn1)C(C(=O)NC1CCCC1)c1c(F)cccc1Cl (stereo not given) | i | ? | -10% | -5% | -4% | 8%
COc1ccc(/C=C/C(=O)Nc2cccc(S(=O)(=O)N3CCOCC3)c2)cc1OC | i | 16µM* | 14% | -7% | ? | -3%
CCCN(CC(=O)Nc1ccccc1C)C(=O)COC(=O)CSc1ccc([N+](=O)[O-])cc1 | i | 0% | -3% | -1% | -8% | 0%
COc1ccc2c(CC(=O)OCC(=O)N3CCc4ccccc43)coc2c1 | i | 18µM* | -5% | 0% | ? | 3%
O=C(NCC(c1ccco1)N1CCc2ccccc2C1)C(=O)Nc1ccccc1F (stereo not given) | i | -82% | -5% | 4% | -55% | 8%
COC(=O)c1ccc2nc(-c3ccc(OC)c(OC)c3)c(Cc3ccsc3)n2c1 | i | 23µM* | -6% | -4% | 16µM* | -11%
O=C(C[C@H]1C/C=C\C[C@H](NC(=O)OCC2c3ccccc3-c3ccccc32)C(=O)O[C@H](c2ccccc2)CNC1=O)N[C@H](CO)Cc1ccccc1 | ? | 3.7µM* | 16µM* | ? | 3.3µM* | -47%
Cc1ccc(C)c(Cn2nnc3c(=O)[nH]c(C4CCCN(C(=O)c5cccs5)C4)nc32)c1 (stereo not given) | i | -18% | -1% | 2% | -8% | -18%
CCCNC(=O)C1(C)CCN(C(=O)c2ccc3ccccc3c2)C1 (stereo not given) | i | 4% | 1% | 2% | -4% | -3%
